{"source": "the supplement of paper PMC4466140"}
{"biological_target": "ScBbc1", "assay": "SPOT peptide array binding signal intensity (averaged, normalized) (arbitrary units (background-subtracted, floor 0; scale differs between SH3 domains)); higher = stronger binding of the SH3 domain to the peptide", "procedure,_shortened": "(§1)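 Detection of bound protein relied on anti-GST antibody, an HRP anti-mouse secondary and luminol, with imaging and quantification in Genespotter. The bound protein was GST-fused SH3 domains from four yeast species, incubated at 10 μg/ml overnight at 4°C in TBS-based blocking buffer on cellulose membranes carrying synthetic 15-mer peptides with cysteines replaced by serines. Binding signal is normalized, background-subtracted spot intensity averaged over replicates, in arbitrary units that differ between domains.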"}
{"binder": "KWVRRPKLMTPLTFS", "SPOT peptide array binding signal intensity": 23}
{"biological_target": "ScBem1-D1", "assay": "SPOT peptide array binding signal intensity (averaged, normalized) (arbitrary units (background-subtracted, floor 0; scale differs between SH3 domains)); higher = stronger binding of the SH3 domain to the peptide", "procedure,_shortened": "as §1"}
{"binder": "KWVRRPKLMTPLTFS", "SPOT peptide array binding signal intensity": 91.5}
{"biological_target": "ScBzz1-D1", "assay": "SPOT peptide array binding signal intensity (averaged, normalized) (arbitrary units (background-subtracted, floor 0; scale differs between SH3 domains)); higher = stronger binding of the SH3 domain to the peptide", "procedure,_shortened": "as §1"}
{"binder": "KWVRRPKLMTPLTFS", "SPOT peptide array binding signal intensity": 50.5}
{"biological_target": "ScBzz1-D2", "assay": "SPOT peptide array binding signal intensity (averaged, normalized) (arbitrary units (background-subtracted, floor 0; scale differs between SH3 domains)); higher = stronger binding of the SH3 domain to the peptide", "procedure,_shortened": "as §1"}
{"binder": "KWVRRPKLMTPLTFS", "SPOT peptide array binding signal intensity": 59}
{"biological_target": "ScCyk3", "assay": "SPOT peptide array binding signal intensity (averaged, normalized) (arbitrary units (background-subtracted, floor 0; scale differs between SH3 domains)); higher = stronger binding of the SH3 domain to the peptide", "procedure,_shortened": "as §1"}
{"binder": "KWVRRPKLMTPLTFS", "SPOT peptide array binding signal intensity": 64.5}
{"biological_target": "ScFus1", "assay": "SPOT peptide array binding signal intensity (averaged, normalized) (arbitrary units (background-subtracted, floor 0; scale differs between SH3 domains)); higher = stronger binding of the SH3 domain to the peptide", "procedure,_shortened": "as §1"}
{"binder": "KWVRRPKLMTPLTFS", "SPOT peptide array binding signal intensity": 1090}
{"biological_target": "ScHof1", "assay": "SPOT peptide array binding signal intensity (averaged, normalized) (arbitrary units (background-subtracted, floor 0; scale differs between SH3 domains)); higher = stronger binding of the SH3 domain to the peptide", "procedure,_shortened": "as §1"}
{"binder": "KWVRRPKLMTPLTFS", "SPOT peptide array binding signal intensity": 3.75}
{"biological_target": "ScHse1", "assay": "SPOT peptide array binding signal intensity (averaged, normalized) (arbitrary units (background-subtracted, floor 0; scale differs between SH3 domains)); higher = stronger binding of the SH3 domain to the peptide", "procedure,_shortened": "as §1"}
{"binder": "KWVRRPKLMTPLTFS", "SPOT peptide array binding signal intensity": 1650}
{"biological_target": "ScLsb1", "assay": "SPOT peptide array binding signal intensity (averaged, normalized) (arbitrary units (background-subtracted, floor 0; scale differs between SH3 domains)); higher = stronger binding of the SH3 domain to the peptide", "procedure,_shortened": "as §1"}
{"binder": "KWVRRPKLMTPLTFS", "SPOT peptide array binding signal intensity": 132}
{"biological_target": "ScLsb2", "assay": "SPOT peptide array binding signal intensity (averaged, normalized) (arbitrary units (background-subtracted, floor 0; scale differs between SH3 domains)); higher = stronger binding of the SH3 domain to the peptide", "procedure,_shortened": "as §1"}
{"binder": "KWVRRPKLMTPLTFS", "SPOT peptide array binding signal intensity": 15.5}
{"biological_target": "ScLsb3", "assay": "SPOT peptide array binding signal intensity (averaged, normalized) (arbitrary units (background-subtracted, floor 0; scale differs between SH3 domains)); higher = stronger binding of the SH3 domain to the peptide", "procedure,_shortened": "as §1"}
{"binder": "KWVRRPKLMTPLTFS", "SPOT peptide array binding signal intensity": 166}
{"biological_target": "ScLsb4", "assay": "SPOT peptide array binding signal intensity (averaged, normalized) (arbitrary units (background-subtracted, floor 0; scale differs between SH3 domains)); higher = stronger binding of the SH3 domain to the peptide", "procedure,_shortened": "as §1"}
{"binder": "KWVRRPKLMTPLTFS", "SPOT peptide array binding signal intensity": 32.5}
{"biological_target": "ScMyo3", "assay": "SPOT peptide array binding signal intensity (averaged, normalized) (arbitrary units (background-subtracted, floor 0; scale differs between SH3 domains)); higher = stronger binding of the SH3 domain to the peptide", "procedure,_shortened": "as §1"}
{"binder": "KWVRRPKLMTPLTFS", "SPOT peptide array binding signal intensity": 3.5}
{"biological_target": "ScMyo5", "assay": "SPOT peptide array binding signal intensity (averaged, normalized) (arbitrary units (background-subtracted, floor 0; scale differs between SH3 domains)); higher = stronger binding of the SH3 domain to the peptide", "procedure,_shortened": "as §1"}
{"binder": "KWVRRPKLMTPLTFS", "SPOT peptide array binding signal intensity": 5.25}
{"biological_target": "ScNbp2", "assay": "SPOT peptide array binding signal intensity (averaged, normalized) (arbitrary units (background-subtracted, floor 0; scale differs between SH3 domains)); higher = stronger binding of the SH3 domain to the peptide", "procedure,_shortened": "as §1"}
{"binder": "KWVRRPKLMTPLTFS", "SPOT peptide array binding signal intensity": 818}
{"biological_target": "ScPex13", "assay": "SPOT peptide array binding signal intensity (averaged, normalized) (arbitrary units (background-subtracted, floor 0; scale differs between SH3 domains)); higher = stronger binding of the SH3 domain to the peptide", "procedure,_shortened": "as §1"}
{"binder": "KWVRRPKLMTPLTFS", "SPOT peptide array binding signal intensity": 56.8}
{"biological_target": "ScRvs167", "assay": "SPOT peptide array binding signal intensity (averaged, normalized) (arbitrary units (background-subtracted, floor 0; scale differs between SH3 domains)); higher = stronger binding of the SH3 domain to the peptide", "procedure,_shortened": "as §1"}
{"binder": "KWVRRPKLMTPLTFS", "SPOT peptide array binding signal intensity": 121}
{"biological_target": "ScSho1", "assay": "SPOT peptide array binding signal intensity (averaged, normalized) (arbitrary units (background-subtracted, floor 0; scale differs between SH3 domains)); higher = stronger binding of the SH3 domain to the peptide", "procedure,_shortened": "as §1"}
{"binder": "KWVRRPKLMTPLTFS", "SPOT peptide array binding signal intensity": 1880}
{"biological_target": "ScSla1-D1-D2", "assay": "SPOT peptide array binding signal intensity (averaged, normalized) (arbitrary units (background-subtracted, floor 0; scale differs between SH3 domains)); higher = stronger binding of the SH3 domain to the peptide", "procedure,_shortened": "as §1"}
{"binder": "KWVRRPKLMTPLTFS", "SPOT peptide array binding signal intensity": 735}
{"biological_target": "ScSla1-D3", "assay": "SPOT peptide array binding signal intensity (averaged, normalized) (arbitrary units (background-subtracted, floor 0; scale differs between SH3 domains)); higher = stronger binding of the SH3 domain to the peptide", "procedure,_shortened": "as §1"}
{"binder": "KWVRRPKLMTPLTFS", "SPOT peptide array binding signal intensity": 161}
{"biological_target": "SpAbp1-D1", "assay": "SPOT peptide array binding signal intensity (averaged, normalized) (arbitrary units (background-subtracted, floor 0; scale differs between SH3 domains)); higher = stronger binding of the SH3 domain to the peptide", "procedure,_shortened": "as §1"}
{"binder": "KWVRRPKLMTPLTFS", "SPOT peptide array binding signal intensity": 289}
{"biological_target": "SpBbc1", "assay": "SPOT peptide array binding signal intensity (averaged, normalized) (arbitrary units (background-subtracted, floor 0; scale differs between SH3 domains)); higher = stronger binding of the SH3 domain to the peptide", "procedure,_shortened": "as §1"}
{"binder": "KWVRRPKLMTPLTFS", "SPOT peptide array binding signal intensity": 7}
{"biological_target": "SpBzz1-D1", "assay": "SPOT peptide array binding signal intensity (averaged, normalized) (arbitrary units (background-subtracted, floor 0; scale differs between SH3 domains)); higher = stronger binding of the SH3 domain to the peptide", "procedure,_shortened": "as §1"}
{"binder": "KWVRRPKLMTPLTFS", "SPOT peptide array binding signal intensity": 176}
{"biological_target": "SpBzz1-D2", "assay": "SPOT peptide array binding signal intensity (averaged, normalized) (arbitrary units (background-subtracted, floor 0; scale differs between SH3 domains)); higher = stronger binding of the SH3 domain to the peptide", "procedure,_shortened": "as §1"}
{"binder": "KWVRRPKLMTPLTFS", "SPOT peptide array binding signal intensity": 0.5}
{"biological_target": "SpCyk3", "assay": "SPOT peptide array binding signal intensity (averaged, normalized) (arbitrary units (background-subtracted, floor 0; scale differs between SH3 domains)); higher = stronger binding of the SH3 domain to the peptide", "procedure,_shortened": "as §1"}
{"binder": "KWVRRPKLMTPLTFS", "SPOT peptide array binding signal intensity": 7}
{"biological_target": "SpHof1", "assay": "SPOT peptide array binding signal intensity (averaged, normalized) (arbitrary units (background-subtracted, floor 0; scale differs between SH3 domains)); higher = stronger binding of the SH3 domain to the peptide", "procedure,_shortened": "as §1"}
{"binder": "KWVRRPKLMTPLTFS", "SPOT peptide array binding signal intensity": 158}
{"biological_target": "SpHof1-2", "assay": "SPOT peptide array binding signal intensity (averaged, normalized) (arbitrary units (background-subtracted, floor 0; scale differs between SH3 domains)); higher = stronger binding of the SH3 domain to the peptide", "procedure,_shortened": "as §1"}
{"binder": "KWVRRPKLMTPLTFS", "SPOT peptide array binding signal intensity": 17}
{"biological_target": "SpHof1-3", "assay": "SPOT peptide array binding signal intensity (averaged, normalized) (arbitrary units (background-subtracted, floor 0; scale differs between SH3 domains)); higher = stronger binding of the SH3 domain to the peptide", "procedure,_shortened": "as §1"}
{"binder": "KWVRRPKLMTPLTFS", "SPOT peptide array binding signal intensity": 450}
{"biological_target": "SpHse1", "assay": "SPOT peptide array binding signal intensity (averaged, normalized) (arbitrary units (background-subtracted, floor 0; scale differs between SH3 domains)); higher = stronger binding of the SH3 domain to the peptide", "procedure,_shortened": "as §1"}
{"binder": "KWVRRPKLMTPLTFS", "SPOT peptide array binding signal intensity": 666}
{"biological_target": "SpLsb1", "assay": "SPOT peptide array binding signal intensity (averaged, normalized) (arbitrary units (background-subtracted, floor 0; scale differs between SH3 domains)); higher = stronger binding of the SH3 domain to the peptide", "procedure,_shortened": "as §1"}
{"binder": "KWVRRPKLMTPLTFS", "SPOT peptide array binding signal intensity": 466}
{"biological_target": "SpLsb4", "assay": "SPOT peptide array binding signal intensity (averaged, normalized) (arbitrary units (background-subtracted, floor 0; scale differs between SH3 domains)); higher = stronger binding of the SH3 domain to the peptide", "procedure,_shortened": "as §1"}
{"binder": "KWVRRPKLMTPLTFS", "SPOT peptide array binding signal intensity": 500}
{"biological_target": "SpMyo1", "assay": "SPOT peptide array binding signal intensity (averaged, normalized) (arbitrary units (background-subtracted, floor 0; scale differs between SH3 domains)); higher = stronger binding of the SH3 domain to the peptide", "procedure,_shortened": "as §1"}
{"binder": "KWVRRPKLMTPLTFS", "SPOT peptide array binding signal intensity": 8.75}
{"biological_target": "SpNbp2", "assay": "SPOT peptide array binding signal intensity (averaged, normalized) (arbitrary units (background-subtracted, floor 0; scale differs between SH3 domains)); higher = stronger binding of the SH3 domain to the peptide", "procedure,_shortened": "as §1"}
{"binder": "KWVRRPKLMTPLTFS", "SPOT peptide array binding signal intensity": 558}
{"biological_target": "SpPex13", "assay": "SPOT peptide array binding signal intensity (averaged, normalized) (arbitrary units (background-subtracted, floor 0; scale differs between SH3 domains)); higher = stronger binding of the SH3 domain to the peptide", "procedure,_shortened": "as §1"}
{"binder": "KWVRRPKLMTPLTFS", "SPOT peptide array binding signal intensity": 217}
{"biological_target": "SpRvs167", "assay": "SPOT peptide array binding signal intensity (averaged, normalized) (arbitrary units (background-subtracted, floor 0; scale differs between SH3 domains)); higher = stronger binding of the SH3 domain to the peptide", "procedure,_shortened": "as §1"}
{"binder": "KWVRRPKLMTPLTFS", "SPOT peptide array binding signal intensity": 34.2}
{"biological_target": "SpSla1-D1-D2", "assay": "SPOT peptide array binding signal intensity (averaged, normalized) (arbitrary units (background-subtracted, floor 0; scale differs between SH3 domains)); higher = stronger binding of the SH3 domain to the peptide", "procedure,_shortened": "as §1"}
{"binder": "KWVRRPKLMTPLTFS", "SPOT peptide array binding signal intensity": 1.5}
{"biological_target": "SpSla1-D3", "assay": "SPOT peptide array binding signal intensity (averaged, normalized) (arbitrary units (background-subtracted, floor 0; scale differs between SH3 domains)); higher = stronger binding of the SH3 domain to the peptide", "procedure,_shortened": "as §1"}
{"binder": "KWVRRPKLMTPLTFS", "SPOT peptide array binding signal intensity": 62}
